In ChEMBL document CHEMBL1961873, “Compounds: GSK PKIS; Assays: Nanosyn kinase panel” (2012):

Legend:
[1] = biological target: 5'-AMP-activated protein kinase catalytic subunit alpha-2 (Homo sapiens) (UniProt P54646); conditions: at 1 µM
[2] = biological target: T1, NUAK family SNF1-like kinase 1 (Homo sapiens) (UniProt O60285); conditions: at 0.1 µM
T1 sequence (whole entry): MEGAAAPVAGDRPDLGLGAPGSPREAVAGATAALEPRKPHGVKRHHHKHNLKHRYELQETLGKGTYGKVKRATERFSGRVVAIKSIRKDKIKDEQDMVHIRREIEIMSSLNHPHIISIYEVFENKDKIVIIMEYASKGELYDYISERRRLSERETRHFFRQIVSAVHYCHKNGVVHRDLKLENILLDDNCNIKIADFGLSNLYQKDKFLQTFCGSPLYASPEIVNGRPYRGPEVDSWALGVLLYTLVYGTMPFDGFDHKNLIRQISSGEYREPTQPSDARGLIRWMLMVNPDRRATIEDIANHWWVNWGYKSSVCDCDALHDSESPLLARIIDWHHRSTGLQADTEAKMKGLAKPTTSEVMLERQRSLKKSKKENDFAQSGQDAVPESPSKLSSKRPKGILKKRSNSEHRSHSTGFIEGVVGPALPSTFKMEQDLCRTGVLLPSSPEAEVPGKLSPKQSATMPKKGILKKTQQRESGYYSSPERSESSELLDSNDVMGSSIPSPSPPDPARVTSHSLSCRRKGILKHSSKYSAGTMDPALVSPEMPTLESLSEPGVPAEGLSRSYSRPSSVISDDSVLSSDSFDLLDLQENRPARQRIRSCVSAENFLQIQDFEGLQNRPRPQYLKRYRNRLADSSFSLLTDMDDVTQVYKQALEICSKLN

[3] = biological target: T1, NUAK family SNF1-like kinase 1 (Homo sapiens); conditions: at 1 µM
[4] = biological target: T2, Serine/threonine-protein kinase BRSK1 (Homo sapiens) (UniProt Q8TDC3); conditions: at 0.1 µM
T2 sequence (whole entry): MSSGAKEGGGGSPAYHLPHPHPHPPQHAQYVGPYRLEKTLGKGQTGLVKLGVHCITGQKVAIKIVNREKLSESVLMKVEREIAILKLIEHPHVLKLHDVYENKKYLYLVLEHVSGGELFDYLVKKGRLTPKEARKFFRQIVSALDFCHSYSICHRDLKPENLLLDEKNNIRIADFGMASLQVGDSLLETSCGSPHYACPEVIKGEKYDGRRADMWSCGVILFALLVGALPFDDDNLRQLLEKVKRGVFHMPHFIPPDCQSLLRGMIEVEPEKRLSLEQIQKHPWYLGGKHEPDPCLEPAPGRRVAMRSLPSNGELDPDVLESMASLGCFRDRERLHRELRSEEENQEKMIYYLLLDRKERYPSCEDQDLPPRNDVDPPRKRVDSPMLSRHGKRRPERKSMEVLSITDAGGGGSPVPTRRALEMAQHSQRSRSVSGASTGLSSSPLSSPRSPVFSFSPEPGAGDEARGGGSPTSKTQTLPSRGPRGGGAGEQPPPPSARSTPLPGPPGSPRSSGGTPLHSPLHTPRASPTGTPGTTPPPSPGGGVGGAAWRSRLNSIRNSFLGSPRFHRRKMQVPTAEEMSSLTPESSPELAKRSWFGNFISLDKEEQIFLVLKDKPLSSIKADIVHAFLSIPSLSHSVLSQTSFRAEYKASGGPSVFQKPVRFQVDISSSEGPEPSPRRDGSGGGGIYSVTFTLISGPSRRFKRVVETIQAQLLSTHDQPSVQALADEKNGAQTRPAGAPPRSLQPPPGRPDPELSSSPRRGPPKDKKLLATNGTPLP

[5] = biological target: T2, Serine/threonine-protein kinase BRSK1 (Homo sapiens); conditions: at 1 µM
[6] = biological target: T3, Serine/threonine-protein kinase BRSK2 (Homo sapiens) (UniProt Q8IWQ3); conditions: at 0.1 µM
T3 sequence (whole entry): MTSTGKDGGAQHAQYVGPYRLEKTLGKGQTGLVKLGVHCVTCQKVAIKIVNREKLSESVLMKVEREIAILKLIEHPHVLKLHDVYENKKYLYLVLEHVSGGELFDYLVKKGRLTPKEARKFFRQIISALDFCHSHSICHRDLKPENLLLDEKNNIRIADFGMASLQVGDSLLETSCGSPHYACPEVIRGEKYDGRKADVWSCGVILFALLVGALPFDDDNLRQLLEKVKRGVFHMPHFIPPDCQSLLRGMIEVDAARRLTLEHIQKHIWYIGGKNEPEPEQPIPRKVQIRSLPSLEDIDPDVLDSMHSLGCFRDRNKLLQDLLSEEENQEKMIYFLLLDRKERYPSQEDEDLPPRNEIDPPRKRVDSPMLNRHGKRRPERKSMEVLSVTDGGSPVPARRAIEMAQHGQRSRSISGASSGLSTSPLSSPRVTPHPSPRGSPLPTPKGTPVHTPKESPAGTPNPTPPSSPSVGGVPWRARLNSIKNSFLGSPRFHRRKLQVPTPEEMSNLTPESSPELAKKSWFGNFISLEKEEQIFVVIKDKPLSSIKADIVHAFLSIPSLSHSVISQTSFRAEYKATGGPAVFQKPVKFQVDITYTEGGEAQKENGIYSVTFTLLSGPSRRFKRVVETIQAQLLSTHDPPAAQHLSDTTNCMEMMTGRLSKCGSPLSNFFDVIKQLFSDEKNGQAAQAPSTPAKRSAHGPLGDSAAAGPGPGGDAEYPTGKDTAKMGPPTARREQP

[7] = biological target: T3, Serine/threonine-protein kinase BRSK2 (Homo sapiens); conditions: at 1 µM
[8] = biological target: Calcium/calmodulin-dependent protein kinase type 1D (Homo sapiens) (UniProt Q8IU85); conditions: at 0.1 µM
Chain of Calcium/calmodulin-dependent protein kinase type 1D (Homo sapiens) (Q8IU85 whole entry, looked up): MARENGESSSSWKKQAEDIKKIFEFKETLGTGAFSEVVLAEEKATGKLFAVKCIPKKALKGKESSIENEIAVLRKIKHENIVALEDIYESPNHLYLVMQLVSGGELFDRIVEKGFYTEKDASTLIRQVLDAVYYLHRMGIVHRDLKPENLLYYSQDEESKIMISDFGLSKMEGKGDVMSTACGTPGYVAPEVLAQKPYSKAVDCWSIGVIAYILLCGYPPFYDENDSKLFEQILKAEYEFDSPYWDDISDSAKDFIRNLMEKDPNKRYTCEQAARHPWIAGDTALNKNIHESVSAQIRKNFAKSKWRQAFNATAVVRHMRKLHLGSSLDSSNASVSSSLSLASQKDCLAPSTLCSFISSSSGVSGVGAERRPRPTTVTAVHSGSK

[9] = biological target: Calcium/calmodulin-dependent protein kinase type 1D (Homo sapiens) (UniProt Q8IU85); conditions: at 1 µM
[10] = biological target: Calcium/calmodulin-dependent protein kinase type II subunit alpha (Homo sapiens) (UniProt Q9UQM7); conditions: at 0.1 µM
Chain of Calcium/calmodulin-dependent protein kinase type II subunit alpha (Homo sapiens) (Q9UQM7 whole entry): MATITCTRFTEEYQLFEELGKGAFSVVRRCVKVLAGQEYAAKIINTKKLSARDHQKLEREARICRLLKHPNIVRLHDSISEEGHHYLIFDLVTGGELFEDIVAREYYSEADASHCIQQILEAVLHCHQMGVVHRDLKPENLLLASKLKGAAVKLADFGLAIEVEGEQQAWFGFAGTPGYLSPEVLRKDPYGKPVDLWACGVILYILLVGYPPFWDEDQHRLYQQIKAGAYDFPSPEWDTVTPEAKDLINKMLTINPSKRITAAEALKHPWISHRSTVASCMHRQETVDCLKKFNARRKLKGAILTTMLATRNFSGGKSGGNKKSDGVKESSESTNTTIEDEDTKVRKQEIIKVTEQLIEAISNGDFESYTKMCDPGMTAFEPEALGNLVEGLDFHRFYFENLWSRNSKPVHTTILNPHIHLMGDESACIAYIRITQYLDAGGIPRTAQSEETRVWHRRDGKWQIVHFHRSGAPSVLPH

[11] = biological target: Calcium/calmodulin-dependent protein kinase type II subunit alpha (Homo sapiens) (UniProt Q9UQM7); conditions: at 1 µM
[12] = biological target: Calcium/calmodulin-dependent protein kinase type II subunit delta (Homo sapiens) (UniProt Q13557); conditions: at 0.1 µM
Chain of Calcium/calmodulin-dependent protein kinase type II subunit delta (Homo sapiens) (Q13557 whole entry): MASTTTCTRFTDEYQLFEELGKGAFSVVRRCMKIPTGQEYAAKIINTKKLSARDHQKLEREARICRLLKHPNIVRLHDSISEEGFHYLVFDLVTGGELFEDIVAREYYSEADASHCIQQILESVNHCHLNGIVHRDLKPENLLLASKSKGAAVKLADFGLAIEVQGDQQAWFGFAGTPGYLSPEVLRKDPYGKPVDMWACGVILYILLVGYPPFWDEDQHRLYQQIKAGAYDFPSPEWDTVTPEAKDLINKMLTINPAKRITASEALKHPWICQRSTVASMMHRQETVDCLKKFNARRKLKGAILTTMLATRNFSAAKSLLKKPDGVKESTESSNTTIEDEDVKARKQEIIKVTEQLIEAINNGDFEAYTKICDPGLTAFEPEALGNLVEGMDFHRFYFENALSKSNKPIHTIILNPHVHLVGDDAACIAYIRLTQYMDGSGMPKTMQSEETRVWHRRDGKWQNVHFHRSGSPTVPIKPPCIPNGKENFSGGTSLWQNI

[13] = biological target: Calcium/calmodulin-dependent protein kinase type II subunit delta (Homo sapiens) (UniProt Q13557); conditions: at 1 µM
[14] = biological target: T4, Calcium/calmodulin-dependent protein kinase type IV (Homo sapiens) (UniProt Q16566); conditions: at 0.1 µM
T4 sequence (whole entry): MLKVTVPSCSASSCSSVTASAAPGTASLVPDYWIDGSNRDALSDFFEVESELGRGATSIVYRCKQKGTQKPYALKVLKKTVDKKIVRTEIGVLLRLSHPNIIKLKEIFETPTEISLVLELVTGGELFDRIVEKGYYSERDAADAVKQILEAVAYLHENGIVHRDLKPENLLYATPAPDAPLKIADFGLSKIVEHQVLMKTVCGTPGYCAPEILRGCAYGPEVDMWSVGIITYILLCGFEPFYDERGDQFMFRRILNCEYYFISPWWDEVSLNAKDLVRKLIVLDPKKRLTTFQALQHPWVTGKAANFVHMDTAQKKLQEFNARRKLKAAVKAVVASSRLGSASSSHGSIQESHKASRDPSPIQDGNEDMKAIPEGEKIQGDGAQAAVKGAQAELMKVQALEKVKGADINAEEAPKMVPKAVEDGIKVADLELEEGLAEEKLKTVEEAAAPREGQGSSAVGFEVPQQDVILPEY

[15] = biological target: T4, Calcium/calmodulin-dependent protein kinase type IV (Homo sapiens); conditions: at 1 µM
[16] = biological target: T5, Serine/threonine-protein kinase Chk1 (Homo sapiens) (UniProt O14757); conditions: at 0.1 µM
T5 sequence (whole entry): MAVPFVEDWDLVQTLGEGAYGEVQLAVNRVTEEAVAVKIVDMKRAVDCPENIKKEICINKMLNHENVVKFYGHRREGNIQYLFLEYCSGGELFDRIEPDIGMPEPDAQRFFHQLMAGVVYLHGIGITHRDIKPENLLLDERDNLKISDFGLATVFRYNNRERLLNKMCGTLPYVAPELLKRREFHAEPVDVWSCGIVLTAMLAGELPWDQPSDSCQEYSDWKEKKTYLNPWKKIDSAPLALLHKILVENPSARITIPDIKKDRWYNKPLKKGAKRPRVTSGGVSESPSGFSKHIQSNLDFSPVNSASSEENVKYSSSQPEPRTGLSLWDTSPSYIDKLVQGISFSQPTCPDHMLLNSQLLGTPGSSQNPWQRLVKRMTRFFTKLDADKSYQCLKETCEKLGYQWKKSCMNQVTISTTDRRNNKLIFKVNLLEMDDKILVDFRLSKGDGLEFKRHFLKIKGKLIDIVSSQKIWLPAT

[17] = biological target: T5, Serine/threonine-protein kinase Chk1 (Homo sapiens); conditions: at 1 µM
[18] = biological target: Serine/threonine-protein kinase Chk2 (Homo sapiens) (UniProt O96017); conditions: at 0.1 µM
Chain of Serine/threonine-protein kinase Chk2 (Homo sapiens) (O96017 whole entry): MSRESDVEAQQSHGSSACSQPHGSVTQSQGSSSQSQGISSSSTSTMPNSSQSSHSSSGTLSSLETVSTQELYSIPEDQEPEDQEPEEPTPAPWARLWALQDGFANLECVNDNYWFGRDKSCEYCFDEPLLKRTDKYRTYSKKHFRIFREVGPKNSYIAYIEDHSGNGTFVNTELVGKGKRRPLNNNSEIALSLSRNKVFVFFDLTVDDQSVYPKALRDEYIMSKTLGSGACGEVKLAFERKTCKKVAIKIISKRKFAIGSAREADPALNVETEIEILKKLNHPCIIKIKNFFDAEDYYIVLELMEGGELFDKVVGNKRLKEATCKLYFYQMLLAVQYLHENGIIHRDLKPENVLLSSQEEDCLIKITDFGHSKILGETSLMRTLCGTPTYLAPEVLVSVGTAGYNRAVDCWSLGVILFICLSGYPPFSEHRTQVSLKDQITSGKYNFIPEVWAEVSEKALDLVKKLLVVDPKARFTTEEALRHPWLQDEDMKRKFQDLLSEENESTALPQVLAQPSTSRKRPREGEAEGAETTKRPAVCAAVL

[19] = biological target: Serine/threonine-protein kinase Chk2 (Homo sapiens) (UniProt O96017); conditions: at 1 µM
[20] = biological target: Death-associated protein kinase 1 (Homo sapiens) (UniProt P53355); conditions: at 0.1 µM;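 also: reported figure is the mean inhibition of DAPK1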
Chain of Death-associated protein kinase 1 (Homo sapiens) (P53355 whole entry, looked up): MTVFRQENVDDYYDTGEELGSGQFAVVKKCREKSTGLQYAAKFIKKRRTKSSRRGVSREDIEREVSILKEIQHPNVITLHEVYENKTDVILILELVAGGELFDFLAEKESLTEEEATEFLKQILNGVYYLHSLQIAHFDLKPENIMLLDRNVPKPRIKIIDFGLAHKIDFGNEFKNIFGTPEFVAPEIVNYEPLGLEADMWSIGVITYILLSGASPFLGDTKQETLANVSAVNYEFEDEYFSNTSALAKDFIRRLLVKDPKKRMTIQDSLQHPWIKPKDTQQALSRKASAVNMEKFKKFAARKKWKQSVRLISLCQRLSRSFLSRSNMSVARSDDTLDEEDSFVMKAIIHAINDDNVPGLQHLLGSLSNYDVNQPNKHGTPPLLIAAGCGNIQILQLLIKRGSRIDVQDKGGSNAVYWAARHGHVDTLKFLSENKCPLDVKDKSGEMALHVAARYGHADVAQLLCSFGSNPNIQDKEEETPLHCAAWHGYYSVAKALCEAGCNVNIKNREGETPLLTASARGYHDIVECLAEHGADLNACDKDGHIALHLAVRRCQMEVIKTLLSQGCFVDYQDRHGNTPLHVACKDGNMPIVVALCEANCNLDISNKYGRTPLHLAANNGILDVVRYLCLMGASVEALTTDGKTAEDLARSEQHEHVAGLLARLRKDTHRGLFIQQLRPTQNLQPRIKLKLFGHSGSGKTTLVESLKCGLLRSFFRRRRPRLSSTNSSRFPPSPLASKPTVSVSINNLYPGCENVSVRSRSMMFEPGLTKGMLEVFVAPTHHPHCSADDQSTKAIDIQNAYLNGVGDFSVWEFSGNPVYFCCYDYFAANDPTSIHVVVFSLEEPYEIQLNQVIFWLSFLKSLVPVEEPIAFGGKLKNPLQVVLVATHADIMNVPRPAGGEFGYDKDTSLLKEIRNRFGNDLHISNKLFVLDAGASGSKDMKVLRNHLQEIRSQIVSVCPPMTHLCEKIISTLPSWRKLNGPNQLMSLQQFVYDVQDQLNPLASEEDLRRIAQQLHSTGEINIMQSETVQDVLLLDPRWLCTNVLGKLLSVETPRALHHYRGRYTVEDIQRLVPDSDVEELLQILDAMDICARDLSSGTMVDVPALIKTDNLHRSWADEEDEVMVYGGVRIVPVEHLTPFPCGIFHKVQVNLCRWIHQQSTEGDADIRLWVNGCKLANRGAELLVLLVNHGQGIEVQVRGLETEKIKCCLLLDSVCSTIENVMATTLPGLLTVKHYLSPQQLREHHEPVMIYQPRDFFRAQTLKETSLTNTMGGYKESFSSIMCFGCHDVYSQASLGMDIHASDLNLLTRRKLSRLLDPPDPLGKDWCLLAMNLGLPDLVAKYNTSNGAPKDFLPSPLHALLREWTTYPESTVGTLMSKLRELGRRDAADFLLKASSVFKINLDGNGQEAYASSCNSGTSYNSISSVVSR

Chain of 5'-AMP-activated protein kinase catalytic subunit alpha-2 (Homo sapiens) (P54646 whole entry, looked up): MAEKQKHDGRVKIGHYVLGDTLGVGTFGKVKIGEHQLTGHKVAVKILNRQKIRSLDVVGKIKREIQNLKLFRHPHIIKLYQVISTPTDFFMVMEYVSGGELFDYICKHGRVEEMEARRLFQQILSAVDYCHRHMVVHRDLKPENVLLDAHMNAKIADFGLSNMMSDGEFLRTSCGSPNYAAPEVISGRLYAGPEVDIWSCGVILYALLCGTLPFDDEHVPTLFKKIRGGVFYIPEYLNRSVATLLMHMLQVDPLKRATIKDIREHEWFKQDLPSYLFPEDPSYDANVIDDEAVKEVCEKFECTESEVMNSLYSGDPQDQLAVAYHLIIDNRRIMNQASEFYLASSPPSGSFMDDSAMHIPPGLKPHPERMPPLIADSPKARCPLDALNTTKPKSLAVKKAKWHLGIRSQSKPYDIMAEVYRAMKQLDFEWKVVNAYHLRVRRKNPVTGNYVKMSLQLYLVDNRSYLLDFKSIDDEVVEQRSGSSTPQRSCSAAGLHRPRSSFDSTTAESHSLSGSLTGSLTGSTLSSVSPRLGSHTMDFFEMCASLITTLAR

Structure (SMILES) | inhibition [1] [%] | inhibition [2] [%] | inhibition [3] [%] | inhibition [4] [%] | inhibition [5] [%] | inhibition [6] [%] | inhibition [7] [%] | inhibition [8] [%] | inhibition [9] [%] | inhibition [10] [%] | inhibition [11] [%] | inhibition [12] [%] | inhibition [13] [%] | inhibition [14] [%] | inhibition [15] [%] | inhibition [16] [%] | inhibition [17] [%] | inhibition [18] [%] | inhibition [19] [%] | inhibition [20] [%]
COc1ccc2[nH]c3c4[nH]c5ccc(OC)cc5c4c4c(c3c2c1)C(=O)NC4=O | 51.6 | 78 | 77.3 | 71.3 | 102 | 92.2 | 94.9 | 6.96 | 39.6 | 6.99 | 22.9 | 17.4 | 57.6 | -5.78 | -3.69 | 22.4 | 65.6 | 81.2 | 83.4 | 2
CC(=O)NCc1cccc(C#Cc2cncnc2Nc2ccc(OCc3cccc(F)c3)c(Cl)c2)c1 | 3.37 | 3.47 | 1.8 | 1.85 | 3.55 | 1.29 | 5.12 | 0.67 | 2.08 | 24.7 | -0.5 | 0.37 | 1.1 | 1.04 | 2.01 | -3.2 | -4.26 | -4.58 | -3.41 | -6.93
CCc1nn2ncccc2c1-c1ccnc(NC2CC2)n1 | 2.42 | -1.38 | 1.14 | 3.05 | 1.03 | 1.62 | 4.01 | 1.12 | 2.41 | 2.89 | 3.03 | 2.51 | 4.18 | 3.71 | 2.48 | 2.02 | 2.69 | 1.64 | 3.66 | 3.5
Fc1ccc(-c2cc(-c3c[nH]nc3-c3ccccn3)ccn2)cc1 | 1.61 | -0.78 | -3.39 | -0.21 | 0.81 | 1.49 | 1.96 | -2.23 | -1.28 | 3.34 | 2.33 | 2.86 | 4.06 | -2.35 | -4.94 | 1.21 | -0.75 | 4.88 | 5.9 | 0.73
CN1CCC(n2cnc(-c3ccc(F)cc3)c2-c2ccnc(N)n2)CC1 | 3.56 | -0.55 | 5.58 | 1.29 | 1.45 | 1.08 | 7.04 | 0.79 | 1.05 | 2.13 | 2.5 | -0.04 | 4.76 | -0.06 | 0.61 | 0.82 | -1.42 | 1.28 | 9.16 | 2.13
CC(C)(CO)CNC(=O)c1ccc2c(c1)/C(=N/Nc1ccc(S(N)(=O)=O)cc1)C(=O)N2 | 33.7 | 19.7 | 58.6 | 6.46 | 37.7 | 11.6 | 52.2 | 0.39 | 1.92 | -0.2 | 4.28 | 0.61 | 12.2 | 0.55 | -0.51 | 0.39 | -3.69 | -0.89 | 5.93 | -0.17
